Bioassay records: PubChem, National Center for Advancing Translational Sciences (NCATS)
TGFb inhibitor – blocks TGF-b signaling | Potency, µM (highest dose often 46.1 µM), for inactives: at the top dose activity, negative = inhibition, most hits filed as inhibitors | AID 588855 | 410,000 tested, 1.2% active | HepG2 CAGA-GFP TGF-b/SMAD3 reporter, GFP fluorescence, 18 h; TGF-beta stimulated, 500 pg/mL final; note: potency is the fitted concentration of half-maximal effect; % is set by controls: 0 for no effect and ±100 for the full control effect; nearly all actives have a fitted effect of over 65% in size
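HEPG2 CAGA-GFP, 1000 cells/well; 2 h settle, 37 C; cpd via pin tool; TGF-b 500 pg/mL final; 18 h, 37 C; GFP imaging ex488/em500-530; %Activity normalised to -TGF-b and +DMSO controls; CRC fit, curve class.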
DT40 TDP1 no CPT – qHTS for Inhibitors of human tyrosyl-DNA phosphodiesterase 1 (TDP1): qHTS in cells in absence of CPT; AID 686978, 2013; 420,000 tested, 15% active; Potency, µM (top dose mostly 46.2 µM), for inactives: at the top dose activity change, negative = growth inhibition, most hits filed as inhibitors; DT40 Tdp1-/- hTDP1 cells, no CPT, ATP luminescence, 48 h; note: potency is the fitted concentration of half-maximal effect; % is set by controls: 0 for no effect and ±100 for the full control effect; nearly all actives have a fitted effect of over 55% in size
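Stably hTDP1-transfected Tdp1-null chicken DT40 cells were treated with library compounds minus camptothecin and grown for at least 48 hr at 37 °C, after which cellular ATP was quantified by luminescence.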
HepG2 tox – kills HepG2 cells in TGF-b inhibitor counter-screen | 410,000 tested, 0.76% active | HepG2 CAGA-GFP viability, ATP luminescence, 18 h | Potency, µM (highest dose often 46.1 µM), for inactives: top-dose activity change, negative = cytotoxicity, hits mostly cytotoxic; note: potency is the fitted concentration of half-maximal effect
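HepG2 CAGA-GFP cells (1000/well, DMEM with 1% FBS) received compound, then TGF-beta at 500 pg/mL final, and were incubated 18 hours at 37 degrees C. Viability was read by CellTiter-Glo luminescence. Media-only wells were set as complete cell-killing and DMSO as no toxicity.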
TDP1 cell CPT – growth inhibition of DT40 Tdp1-/-;hTDP1 cells with camptothecin (screen for TDP1 inhibitors) | 420,000 tested, 12% active | Potency, µM (top dose mostly 46.2 µM), for inactives: at the top dose activity change, negative = growth inhibition, most hits filed as inhibitors | chicken DT40 Tdp1-/-;hTDP1 cells + 20 nM CPT, ATP luminescence, 48 h; note: potency is the fitted concentration of half-maximal effect; % is set by controls: 0 for no effect and ±100 for the full control effect; nearly all actives have a fitted effect of over 55% in size
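Cell growth measured by CellTiter-Glo luminescence after a minimum 48 h, 37 C compound exposure with 20 nM CPT in Tdp1-knockout DT40 cells stably expressing hTDP1, seeded 400/well; qHTS titration format.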
IL-1B inflam inh – inflammasome signaling inhibition, IL-1 beta readout; AID 743279; 360,000 tested, 4.7% active; THP-1 LPS/ATP IL-1B secretion, AlphaLISA, 16 h; hits give low values; activity change, % at 57.5 µM; in the data active = activity change below about -50%; inconclusive = mostly about -30% to -49%; note: % is set by controls: 0 for no effect and ±100 for the full control effect
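Secreted IL-1B measured by AlphaLISA bead assay after 16 h compound exposure of THP-1 cells; compounds (final up to 57.5 uM) added 1 h before LPS (250 ng/mL) and ATP (1.25 mM) stimulation; lower signal means less secretion.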
ASM inhibitor – blocks human secretory acid sphingomyelinase | placental ASM, HMU-PC fluorogenic substrate, 60 min | Potency, µM (titrated, usually from 57.5 µM), inactives show at the top dose activity change, negative = inhibition, actives largely listed as inhibitors | 340,000 tested, 0.006% active; note: potency is the fitted concentration of half-maximal effect
Target sequence (P17405 47-631 limits assumed): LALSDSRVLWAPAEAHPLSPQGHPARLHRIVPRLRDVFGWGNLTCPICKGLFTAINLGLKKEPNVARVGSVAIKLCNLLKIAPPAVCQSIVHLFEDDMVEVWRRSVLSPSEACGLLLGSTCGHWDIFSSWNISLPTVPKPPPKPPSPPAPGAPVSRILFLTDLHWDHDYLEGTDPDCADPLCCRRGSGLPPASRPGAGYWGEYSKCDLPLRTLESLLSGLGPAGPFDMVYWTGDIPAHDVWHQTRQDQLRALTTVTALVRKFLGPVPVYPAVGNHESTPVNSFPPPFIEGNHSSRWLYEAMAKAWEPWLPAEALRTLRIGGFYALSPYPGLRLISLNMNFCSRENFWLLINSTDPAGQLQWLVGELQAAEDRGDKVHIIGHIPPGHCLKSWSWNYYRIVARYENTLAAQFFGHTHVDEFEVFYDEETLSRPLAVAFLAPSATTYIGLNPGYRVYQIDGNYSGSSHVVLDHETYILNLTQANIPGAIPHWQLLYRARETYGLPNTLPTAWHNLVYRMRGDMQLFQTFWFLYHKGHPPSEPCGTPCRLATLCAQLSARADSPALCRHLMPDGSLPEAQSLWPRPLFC
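Steps: dispense placental human ASM, pin compound, wait 10 min at room temperature, add HMU-PC0 substrate at 9 uM final, incubate 60 min at 37 °C, add stop solution raising pH to 10, read fluorescence.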
* marks the source's active call; other numbers are inactive results; ? = inconclusive; · = no result shown. Sampled rows, rich in hits. Any-hit rate of the full collection: about 19%. Unless noted, calls come from the whole dose curve; as a rule, active = well fitted curve in the direction sought with a large enough effect; inconclusive = small, poorly fitted or top-dose-only effect, or another doubt; inactive = no such curve, though single readings can be large; an effect the other way counts as inactive or inconclusive.

SMILES | TGFb inhibitor | DT40 TDP1 no CPT | HepG2 tox | TDP1 cell CPT | IL-1B inflam inh | ASM inhibitor
O=[N+]([O-])c1cccc(-c2ccc(/C=N/Nc3nc(N4CCCCC4)nc(N4CCCCC4)n3)o2)c1 | 4.6% | ? | -39.7% | ? | -14.4 | -28.9%
COc1cccc(Cn2c(CNC(=O)CCc3ccccc3)nc3cccnc32)c1 | -19.5% | ? | -19.7% | ? | · | ·
CCOC(=O)/C(=C\c1cccc(O)c1)c1nc2sc(C)c(C)c2c(=O)[nH]1 | ? | 23.1µM* | -60.9% | 9.2µM* | -101.8* | -8.0%
CCCCCC/C=C/c1ccc(C2C3C=CCC(C)C3C(=O)N2Cc2ccccc2)c(F)c1 (configuration not stated) | -0.2% | · | -3.2% | · | · | ·
Cc1c(NC(=O)Nc2ccc(Cl)c(Cl)c2)sc2nc3n(c(=O)c12)CCC(C)CC3 (configuration not stated) | ? | 8.2µM* | -12.6% | 5.17µM* | · | ·
COc1ccc(NC(=O)c2c(NCc3cccs3)sc3c2CCCCC3)cc1 | ? | 9.2µM* | -9.0% | 9.2µM* | · | ·
CN(C)CCCN(Cc1cc2cc3c(cc2[nH]c1=O)OCO3)C(=S)Nc1cccc(Cl)c1 | ? | 29.1µM* | -36.7% | ? | -101.5* | 24.1%
COc1ccc(-c2nc(SCC(=O)c3ccc(OC)c(Br)c3)n[nH]2)cc1 | 8.7% | 23.1µM* | -2.1% | ? | · | ·
CN(C)c1ccc(CNn2cnnc2SCC(=O)NC(C)(C)C)cc1 | 1.3% | -6.8% | -7.2% | 5.7% | -1.2 | 6.5%
COCCCn1c(=N)c(S(=O)(=O)c2ccccc2)cc2c(=O)n3cccc(C)c3nc21 | 6.0% | · | -23.6% | · | · | ·
COc1ccc(-c2cn(-c3ccc(C)cc3C)c(=S)[nH]2)cc1OC | 0.0% | 20.6µM* | -0.4% | ? | 17.4 | -3.5%
Cc1cc(C)cc(N2C(=O)CS(=O)(=O)C23C(=O)N(Cc2ccccc2)c2ccccc23)c1 (configuration not stated) | 8.1% | -29.6% | -3.8% | -22.0% | · | ·
Cc1cc(Nc2cccc(O)c2)c2cccc(Br)c2n1 | ? | -27.7% | -6.7% | -23.5% | · | ·
Cc1csc(NC(=O)Nc2ccc(Cl)cc2)n1 | -0.5% | -21.7% | -28.3% | -25.6% | -8.0 | 8.1%
O=C(Nc1ncc(S(=O)(=O)c2ccc([N+](=O)[O-])cc2)s1)c1cccc2ccccc12 | ? | 20.6µM* | -1.3% | 14.6µM* | 28.9 | -9.0%
COCCCNc1ncnc2c1cnn2-c1ccc(F)cc1 | 0.3% | 5.8µM* | 0.1% | 5.17µM* | · | ·
COc1ccc(Nc2nnc(SC(C(=O)Nc3cc(C)ccc3C)c3ccccc3)s2)cc1 (configuration not stated) | -5.7% | 20.6µM* | -10.0% | ? | 2.9 | -6.8%
COc1ccc(Nc2cc(C)c3cc(NC(=O)Cc4ccc(Cl)cc4)ccc3n2)cc1 | ? | ? | -42.5% | ? | · | ·
CCOC(=O)c1ccc(NC(=O)CCS(=O)(=O)c2ccc(Br)s2)cc1 | -3.0% | 18.4µM* | -7.8% | ? | 19.3 | -2.6%
Cc1cccc(N(Cc2ccccc2)C(=O)c2cccc(S(=O)(=O)N3CC(C)OC(C)C3)c2)c1 (configuration not stated) | ? | 10.3µM* | 18.6% | 11.6µM* | 5.7 | 2.8%
O=C(Nc1ccc(Cl)cc1Cl)c1ccc2c(=O)n3c(nc2c1)CCC3 | -0.1% | 16.4µM* | -14.8% | ? | -7.2 | -2.9%
